Shown are actives, neighbours in structure and some others; about 19% of the full set was active somewhere.
KB-3-1 cytotox – qHTS assay for MDR1-selective chemotherapeutics: Primary screen using the parental adenocarcinoma cell KB-3-1. KB-3-1 viability, CellTiter-Glo ATP luminescence, 72 h. Potency, µM (titrated, usually from 46.1 µM), most hits filed as cytotoxic. actives 1.4% (n = 400,000); note: nearly all actives have a fitted effect of over 60% in size
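72 h, 37 °C compound treatment of KB-3-1 parental cells; CellTiter-Glo added, 10 min, luminescence read. Data corrected against DMSO-only plates and normalized before curve fitting.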
HT1080-NT tox – qHTS for induction of synthetic lethality in tumor cells producing 2HG: qHTS for the HT-1080-NT fibrosarcoma cell line | HT-1080-NT fibrosarcoma viability, CellTiter-Glo ATP luminescence, 48 h | Potency, µM (top dose mostly 46.1 µM), actives largely listed as cytotoxic | actives 1.6% (n = 360,000) | AID 686970, 2013;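 note: NT is the 2HG producing partner of a matched IDH1 knockdown line; nearly all actives have a fitted effect of over 55% in size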
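HT-1080-NT fibrosarcoma cells (2HG-overproducing), 750 cells/well in RPMI with 5% FBS, dosed after 2 h and incubated 48 h at 37C. CellTiter-Glo luminescence normalized to DMSO and no-cell wells; concentration-response curves fitted and classed.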
DT40 TDP1 no CPT – qHTS for Inhibitors of human tyrosyl-DNA phosphodiesterase 1 (TDP1): qHTS in cells in absence of CPT; AID 686978, 2013; DT40 Tdp1-/- hTDP1 cells, no CPT, ATP luminescence, 48 h; actives 15% (n = 420,000); Potency, µM (titrated, usually from 46.2 µM), usual class: inhibitors; note: nearly all actives have a fitted effect of over 55% in size
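Luminescent ATP content (CellTiter-Glo) served as the growth readout. Knockout chicken DT40 cells expressing human TDP1 were exposed to compounds without camptothecin for a minimum 48 hr at 37 °C.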
HT1080 IDH1KD tx – qHTS for induction of synthetic lethality in tumor cells producing 2HG: qHTS for the HT-1080-IDH1KD cell line | Potency, µM (titrated, usually from 46.1 µM), hits mostly cytotoxic | HT-1080 IDH1 knockdown viability, ATP luminescence, 48 h | actives 2% (n = 360,000)
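Viability of IDH1-knockdown HT-1080 fibrosarcoma cells was assessed by CellTiter-Glo after 48 h at 37 °C with titrated compound; concentration-effect curves were classified by fit quality and response size.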
KB-V1 cytotox – qHTS assay for MDR1-selective chemotherapeutics: Primary screen using the drug-selected MDR subline cells KB-V1; KB-V1 MDR cells viability, CellTiter-Glo, 72 h; Potency, µM (series often up to 46.1 µM), hits mostly cytotoxic; actives 3.4% (n = 400,000); AID 1347076, 2019; note: nearly all actives have a fitted effect of over 60% in size
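Cytotoxicity toward P-gp-expressing KB-V1 cells was determined as loss of CellTiter-Glo luminescence after 72 h at 37 degrees C. Compounds were tested in quantitative HTS format across a concentration range, with curves fitted to normalized data.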
TDP1 cell CPT – qHTS for Inhibitors of human tyrosyl-DNA phosphodiesterase 1 (TDP1): qHTS in cells in presence of CPT; chicken DT40 Tdp1-/-;hTDP1 cells + 20 nM CPT, ATP luminescence, 48 h; Potency, µM (titrated, usually from 46.2 µM), usual class: inhibitors; actives 12% (n = 420,000); AID 686979, 2013; note: nearly all actives have a fitted effect of over 55% in size
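Chicken DT40 Tdp1-/- cells stably complemented with human TDP1 were seeded at 400 cells/well in medium containing 20 nM camptothecin, exposed to pin-transferred compounds, and grown at 37 °C for at least 48 hr. Viability was read as ATP luminescence.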
Numbers stand for hits; – = inactive; ? = inconclusive; · = not tested or not shown; [ ] = another dose, or the depositor's remark. Calls come from the whole dose curve; as a rule, active = well fitted curve in the direction sought with a large enough effect; inconclusive = small, poorly fitted or top-dose-only effect, or another doubt; inactive = no such curve, though single readings can be large; an effect the other way counts as inactive or inconclusive.

SMILES	KB-3-1 cytotox	HT1080-NT tox	DT40 TDP1 no CPT	HT1080 IDH1KD tx	KB-V1 cytotox	TDP1 cell CPT
Cc1ccc(NC(=O)N2CCC(CN3CCCCC3)CC2)c(Cl)c1	–	·	–	·	–	–
CCCCNc1c(CC(C)C)nc2nc(C)cc(C)n12	–	–	23µM	–	?	16µM
O=C(Nc1cccc(-n2cccn2)c1)C1CCCN(Cc2ccc(C#CCCO)cc2)C1 (stereo unspecified)	–	–	21µM	–	?	?
O=C(Nc1ccccc1N1CCOCC1)c1cc(-c2ccncc2)nc2ccccc12	–	–	12µM	–	18µM	12µM
C=CCCC(=O)Nc1nc(C)c(-c2csc(Nc3ccccc3OC)n2)s1	7.3µM	?	7.3µM	16µM	?	6.5µM
COc1ccccc1N1CCN(CC(O)COc2ccc(C)cc2C)CC1 (stereo unspecified)	–	–	?	–	–	?
Cc1cc(C)c2nc(-c3cccc(Cl)c3)c(C)c(C(=O)N3CCOCC3)c2c1	?	–	?	?	–	?
CCN(CC)C(=O)c1cccc(-c2csc(C(O)c3ccccc3)n2)c1 (stereo unspecified)	–	–	23µM	?	–	?
COCCn1c(=NC(=O)CSC(C)=O)sc2cc(OC)ccc21	–	–	?	–	–	?
Cc1cc(N)n2ncc(-c3ccc(F)cc3)c2n1	–	?	–	?	–	–
OC(c1ccccc1)c1ncc(-c2ccc(Oc3ccccc3)cc2)[nH]1 (stereo unspecified)	–	?	18µM	–	–	23µM
C=CCOC(=O)C1=C(C)NC(=S)NC1/C=C/c1ccccc1 (stereo unspecified)	–	13µM	?	?	–	?
COC(=O)CCn1nc(-c2ccc(Cl)cc2)c2ccccc2c1=O	–	–	?	–	–	–
Cn1c(C(=O)N2CCCC(C(=O)NCCCSC3CCCCC3)C2)cc2sccc21 (stereo unspecified)	–	–	–	–	8.2µM	?
Cc1ccc(C)c2c1NC(C(=O)O)C1CC=CC21 (stereo unspecified)	–	·	?	·	?	?
COc1ccc(/C=C/C(=O)OCC(=O)Nc2ccc(C)cc2)cc1S(=O)(=O)N1CCOCC1	–	–	–	–	–	–
CC(=O)c1ccc(S(=O)(=O)Nc2cccc(-c3ccc4nncn4n3)c2)cc1	–	–	–	–	–	–
COc1ccc(C(=O)CC(=O)C(=O)Nc2cccc(C(C)=O)c2)cc1	–	–	?	–	–	–
O=C(CCl)Nc1ccccc1Sc1ccccc1	–	–	?	–	–	?
COc1cccc(CNC(=O)c2ccc(Cl)c(S(=O)(=O)N3CCOCC3)c2)c1	?	–	4.11µM	–	–	–
COC(=O)c1c(NC(=O)c2cc(OC)c(OC)c(OC)c2Br)sc2c1CCC(C)C2 (stereo unspecified)	–	·	20.6µM	·	–	?
Cc1cc(C)cc(C(=O)NCCn2cc(C(=O)N3CCSCC3)nn2)c1	·	·	–	·	·	–[9.04 µM]
Cc1oc2c(c1C(=O)Nc1ccc(OC(F)(F)F)cc1)C1=NCCN1C=N2	–	·	–	·	–	–
O=C1Cc2ccccc2N1c1ccccc1	–	–	–	–	–	–
NC(c1ccccc1)c1csc(Nc2ccc(C(=O)c3ccccc3)cc2)n1 (stereo unspecified)	–	?	18µM	?	–	?
CN(C)/C=C\C(=C/C(=O)C(F)(F)F)Nc1ccccc1Oc1ccccc1	?	–	18µM	–	–	?

Assay outcomes as filed in PubChem BioAssay.
